Shown are actives, neighbours in structure and some others; about 6.6% of the full set was active somewhere.
GRIN3A LBD mod = modulates the human NR3A ligand-binding domain | NR3A LBD differential scanning fluorimetry, Tm shift; 0% = protein alone, 100% = glycine-bound protein | Tm shift relative to glycine control, % at 25 µM | actives 2.5% (n = 340,000) | AID 1259313;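 active means melting temperature shift of at least 10% of the positive control shift, at one fixed dose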
Gli-Sufu antag = antagonists of Gli-Sufu signaling. Sufu-KO-LIGHT fibroblasts, Gli luciferase reporter luminescence. inhibition, % at 5 µM. actives 0.74% (n = 340,000);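 active means inhibition above about 55%, limit read from the data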;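 further: 0% = DMSO-treated cells and 100% = wells with medium but no cells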
Beta cell apopt = blocks beta cell apoptosis; protection from apoptosis, % (concentration not given with the values); actives 0.8% (n = 300,000); INS-1E cytokine-induced death, ATP luminescence, 48 h; percent of positive-control rescue, neutral wells zero;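 active means Every replicate reaches about 75%, or at least half do and their mean reaches it too, limit read from the data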;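 further: 0% = cytokine-treated negative control wells and 100% = positive control rescue; higher means more ATP so stronger rescue from cytokine killing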
MPTP block = inhibitors of mitochondrial permeability transition pore; actives 1.4% (n = 360,000); inhibition, % at 10 µM; isolated mouse mitochondria, Ca2+ swelling absorbance, 30 min; AID 602449;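 active means inhibition of 50% or more, scaled per plate between neutral and stimulator controls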;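 further: 0% = DMSO wells given calcium and 100% = 1 mM EGTA wells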
Mdm2-MdmX inh = human Mdm2/MdmX binding inhibition. actives 3% (n = 330,000). O15151+Q00987. SaOS-2 split-luciferase Mdm2/MdmX complementation, luminescence. inhibition, % at 8 µM;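 active means inhibition of at least 50% at 8 µM in the primary screen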
Target sequence (O15151 whole entry, looked up): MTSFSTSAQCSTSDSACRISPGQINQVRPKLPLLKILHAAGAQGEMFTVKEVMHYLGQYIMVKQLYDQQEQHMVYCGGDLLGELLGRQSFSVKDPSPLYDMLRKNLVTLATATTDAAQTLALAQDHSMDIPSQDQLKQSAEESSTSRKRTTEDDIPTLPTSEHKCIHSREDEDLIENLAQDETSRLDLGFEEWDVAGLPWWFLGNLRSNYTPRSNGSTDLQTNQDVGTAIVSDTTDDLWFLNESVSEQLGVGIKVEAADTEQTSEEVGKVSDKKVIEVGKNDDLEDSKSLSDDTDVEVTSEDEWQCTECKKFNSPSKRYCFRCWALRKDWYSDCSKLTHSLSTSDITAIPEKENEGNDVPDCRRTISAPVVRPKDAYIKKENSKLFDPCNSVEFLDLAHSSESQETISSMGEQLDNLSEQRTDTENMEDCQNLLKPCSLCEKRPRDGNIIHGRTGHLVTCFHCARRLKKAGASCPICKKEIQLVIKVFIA
Target sequence (Q00987 whole entry, looked up): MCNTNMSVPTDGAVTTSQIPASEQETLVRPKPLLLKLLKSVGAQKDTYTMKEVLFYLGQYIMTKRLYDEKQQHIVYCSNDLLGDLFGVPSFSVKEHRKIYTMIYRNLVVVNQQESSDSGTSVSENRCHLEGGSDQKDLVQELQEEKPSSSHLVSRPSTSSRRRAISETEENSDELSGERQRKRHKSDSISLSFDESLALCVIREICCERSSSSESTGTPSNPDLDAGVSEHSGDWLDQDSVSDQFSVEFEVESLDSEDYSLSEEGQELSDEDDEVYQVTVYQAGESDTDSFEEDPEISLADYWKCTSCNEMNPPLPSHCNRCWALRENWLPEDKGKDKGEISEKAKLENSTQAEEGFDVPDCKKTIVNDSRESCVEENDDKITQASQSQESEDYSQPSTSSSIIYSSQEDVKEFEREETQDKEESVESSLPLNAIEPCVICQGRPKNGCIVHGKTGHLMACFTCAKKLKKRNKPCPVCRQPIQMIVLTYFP
CSC inhib = blocks cancer stem cells; cancer stem cell-like cells viability, luminescence; inhibition, % at 7.5 µM; actives 1.1% (n = 300,000); in the data active means inhibition above about 75%; tested in HMLE shEcad cells
Mdm2 MdmX conf = confirmation of human Mdm2/MdmX interaction inhibitors. inhibition, % at 8 µM. actives 55% (n = 10,000). shares compounds with Mdm2-MdmX inh. Mdm2-MdmX binding, luminescent assay; in the data active means inhibition above about 40%
Full FLuc ctr = counter-screen for Mdm2/MdmX inhibitors: full-length luciferase | AID 504607 | SaOS-2 full-length luciferase counterscreen, luminescence | actives 77% (n = 6,200) | shares compounds with Mdm2-MdmX inh | inhibition, % at 8 µM;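 active means mean inhibition at 8 µM reaching about 37%, which flags the compound as non-specific, limit read from the data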;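 further: p53-null SaOS-2 cells with luciferase driven by a doxycycline-inducible promoter; compound on cells about two nights before reading with doxycycline added after day one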
* = called active by the depositor; ? = inconclusive; nt = not tested or not shown; ! = not confirmed by another sample.

SMILES | GRIN3A LBD mod | Gli-Sufu antag | Beta cell apopt | MPTP block | Mdm2-MdmX inh | CSC inhib | Mdm2 MdmX conf | Full FLuc ctr
CCOC(=O)c1[nH]c(C)c(C(=O)OCC(=O)N2CCc3ccccc32)c1C | 1.5 | -4.3 | 6.2 | -1.8 | -1.1 | 12.4 | nt | nt
CC(C)n1cnc2c(Nc3cccc(F)c3)nc(NCCO)nc21 | 2.9 | -7.8 | -7.2 | 0.4 | 61.6* | -12.7 | 58.1* | 82.0*
C[C@H](CO)N1C[C@H](C)[C@@H](CN(C)S(=O)(=O)c2ccccc2)Oc2c(NC(=O)Nc3ccc(C(F)(F)F)cc3)cccc2C1=O | 4.0 | 6.5 | -7.5 | -1.4 | 36.7 | 28.0 | nt | nt
Cc1cc(Br)ccc1S(=O)(=O)n1ccnc1C | 0.1 | -0.7 | -3.1 | 0.5 | -24.1 | -0.8 | nt | nt
CCCNC(=O)COc1coc(CN2CCN(c3cccc(Cl)c3)CC2)cc1=O | -1.6 | -10.6 | nt | -1.3 | 16.5 | -7.2 | nt | nt
O=C1CC(c2ccc3c(c2)OCCO3)Oc2ccc([N+](=O)[O-])cc21 (stereo not given) | -25.6 | 28.5 | 9.2 | 4.8 | 72.1* | 77.4* | 72.5* | 144.5*
CCN(CC)S(=O)(=O)c1ccc2[nH]c(=O)cc(C(=O)Nc3ccc(C)cc3)c2c1 | -0.2 | -3.3 | -3.1 | 1.2 | 17.9 | -0.5 | nt | nt
CCOc1ccccc1NC(=O)c1cccc(NC(=O)c2ccco2)c1 | -1.3 | -0.6 | 17.4 | -1.8 | 62.3* | 59.9 | 67.1* | 63.5*
Cc1c(CN2CCC(C(=O)Nc3cccc(-c4cccc(Cl)c4)c3)CC2)cnn1C | -1.6 | -6.7 | 7.5 | 8.9 | 58.2* | 12.0 | 10.2 | nt
COC(=O)c1ccc(Nc2cc(C)nc3ccc(C)cc23)cc1 | -2.2 | 9.4 | 32.0 | 8.8 | 100.2* | 30.2 | 66.3* | 52.1*
CN(Cc1cnc2nc(N)nc(N)c2n1)c1ccc(C(=O)N[C@@H](CCC(=O)O)C(=O)O)cc1 | 0.3 | 56.8*! | 4.6 | 1.1 | 46.5 | 85.9*! | 71.8* | 29.8
Cc1cc(NC(=O)CCCSc2nc(-c3ccco3)cc(C(F)(F)F)n2)n(-c2ccccc2)n1 | 3.5 | -1.9 | 8.7 | 1.4 | 10.4 | 9.0 | nt | nt
Cc1ccsc1-c1nc(C(N)=O)c2[nH]c(=O)n(-c3ccc(Cl)cc3)c2n1 | 0.6 | 4.3 | 0.2 | -0.1 | 97.0* | 1.2 | 11.9 | nt
Cc1ccc(-c2csc3ncn(CC(=O)NCC(c4ccco4)N4CCCC4)c(=O)c23)cc1 (stereo not given) | 0.4 | -22.9 | -1.5 | -3.3 | 14.7 | -13.4 | nt | nt
O=C(CN1C(=O)CS/C1=C\c1nc(-c2ccc(Cl)cc2)cs1)Nc1cccnc1Cl | 0.5 | -3.0 | 0.8 | -0.7 | 78.6* | -7.0 | 18.6 | nt
CCOC(=O)c1cc(CC)sc1NC(=O)c1ccc2c(c1)OCCO2 | 2.4 | 2.1 | -2.7 | 2.0 | -14.3 | nt | nt | nt
CCN(CC)CCNc1nc(-n2nc(C)cc2C)nc2sc3c(c12)CC(C)(C)OC3 | -3.3 | -8.4 | -9.2 | -0.3 | 61.1* | 13.4 | 34.8 | nt
CC(=O)Nc1ccc(S(=O)(=O)Nc2nc3ccccc3nc2Nc2cccc(S(N)(=O)=O)c2)cc1 | 7.6 | 3.2 | -4.6 | 0.7 | -10.2 | 2.6 | nt | nt
Cc1cccc(N2CCN(C(=O)c3ccc(CS(=O)(=O)c4ccccc4C)o3)CC2C)c1 (stereo not given) | 1.9 | 17.3 | 20.9 | 6.6 | 64.8* | -10.0 | 51.6* | 81.8*
COc1cc(/C=C/C(=O)N2CCC=CC2=O)cc(OC)c1OC | -4.7 | -1.6 | 8.0 | -0.1 | 99.6* | 35.6 | 63.3* | 26.8
O=C(Nc1ccccc1OC(F)F)c1cc2c(s1)CCC2 | -2.4 | -33.4 | 1.6 | 2.2 | 2.3 | 5.7 | nt | nt
COc1ccc(OCC(=O)Nc2ccccc2-c2ccccc2)cc1 | 0.9 | -9.7 | nt | -3.9 | 52.7* | 52.8 | 59.4* | 62.1*
Fc1ccc(-c2nnc(NC3=NCCCCC3)o2)cc1 | -0.9 | 7.5 | 13.9 | -1.0 | 54.5* | 19.3 | 49.5* | 54.6*
O=C(c1cccc(Cl)c1)N1CCN(c2ccccn2)CC1 | 3.5 | 3.4 | 0.9 | -1.3 | 2.0 | 1.7 | nt | nt
O=C(Nc1c(S(=O)(=O)c2ccc(Cl)cc2)csc1Br)c1ccccc1Cl | 2.0 | 3.7 | -0.1 | 1.1 | 26.8 | 0.4 | nt | nt
SMILES | GRIN3A LBD mod | Gli-Sufu antag | Beta cell apopt | MPTP block | Mdm2-MdmX inh | CSC inhib | Mdm2 MdmX conf | Full FLuc ctr
C=CCC[C@H](Cc1ccc(F)cc1)C(=O)OC[C@H](Cc1c[nH]c2ccccc12)NC(=O)[C@@H](CC=C)CC(=O)N[C@H](CO)Cc1ccccc1 | 8.1 | 7.5 | 5.8 | -0.6 | 84.5* | 64.0 | 28.9 | nt
CCOc1ccc(NCC(=O)Nc2ccc(C)cc2C)cc1 | -1.4 | -23.4 | 9.0 | 1.6 | 13.9 | 4.5 | nt | nt
Oc1ccc(N=Nc2ccc(Br)cc2)c(O)c1 | -18.9 | -21.6 | 24.2 | 1.0 | 82.4* | 91.8* | 41.2* | 98.4*
COc1ccc(CCn2c(C3CCCCC3)nc3c(c(=O)c4ccccc4n3C)c2=O)cc1 | -4.8 | 5.5 | nt | 28.9 | 81.2* | ? | 50.0* | 45.1*
O=C(COc1ccc(Nc2ccccc2)cc1)Nc1ccncc1 | 5.0 | 1.3 | nt | 26.0 | 18.5 | 13.2 | nt | nt
O=C(NCC1CCCO1)c1ccc(Cl)c(NS(=O)(=O)c2ccc(F)cc2)c1 (stereo not given) | nt | nt | nt | -0.1 | nt | nt | nt | nt
CN(C)S(=O)(=O)c1cccc(NC(=O)C(c2ccccc2)c2ccccc2)c1 | -2.8 | -14.3 | 1.2 | 0.3 | 13.0 | -7.7 | nt | nt
CCCCN(C(=O)CSc1nnc(Nc2ccccc2)s1)c1c(N)n(CCC)c(=O)[nH]c1=O | -1.9 | -3.7 | -1.6 | -0.5 | 22.9 | -15.7 | nt | nt
COc1ccccc1C(=O)NC(CCSC)C(=O)NCc1ccncc1 (stereo not given) | -0.3 | 1.6 | -4.6 | -1.1 | -19.0 | nt | nt | nt
COc1ccc(NS(=O)(=O)c2cc(NS(=O)(=O)c3cc(C(=O)O)ccc3OC)ccc2C)cc1 | -1.4 | -4.8 | nt | -0.4 | nt | nt | nt | nt
Oc1ccc(-c2cc(-c3ccc(O)cc3)nc(-c3ccccc3)n2)cc1 | 28.8* | 15.8 | -0.8 | 1.5 | 83.2* | 104.8* | 28.6 | nt
Cc1cc(C)c2nc(C(F)(F)F)c(C#N)c(N)c2c1 | 0.8 | -8.4 | -7.8 | 38.1 | 70.9* | -2.5 | 86.1* | 55.0*
CC(=O)Nc1cccc(/C(C)=N\NC(=O)c2ccc(Cn3nc([N+](=O)[O-])c(Cl)c3C)o2)c1 | 3.7 | 2.9 | nt | -0.8 | -0.8 | nt | nt | nt
C=C(NC(=O)C(=C)NC(=O)c1csc(C2=NC3c4csc(n4)C4NC(=O)c5csc(n5)C([C@@](C)(O)C(C)O)NC(=O)C5CSC(=N5)/C(=C\C)NC(=O)C(C(C)O)NC(=O)c5csc(n5)[C@]3(CC2)NC(=O)C(C)NC(=O)C(=C)NC(=O)C(C)NC(=O)C(C(C)CC)NC2C=Cc3c(C(C)O)cc(nc3C2O)C(=O)OC4C)n1)C(N)=O (stereo not given in full) | nt | nt | -8.8 | nt | 93.9* | 80.5* | 55.8* | 58.0*
O=c1c(C(c2nnnn2C2CCCCC2)N2CCCCC2)coc2ccc(Cl)cc12 (stereo not given) | 0.9 | 7.2 | 3.3 | 3.8 | 52.7* | 30.0 | -1.6 | nt
COCCN=C1N[C@@H](c2ccccc2)C(C(=O)OC)=C(C)N1Cc1ccccc1 | -0.6 | 13.6 | -1.4 | -0.5 | -3.0 | -6.2 | nt | nt

From PubChem BioAssay
